From ChEMBL document CHEMBL3433997, “St. Jude Leishmania screening dataset” (2016)

Experiments:
Assay type in all cases: functional
[1] = biological target: Solute carrier family 2, facilitated glucose transporter member 1 (Homo sapiens) (UniProt P11166); assay: ST_JUDE_LEISH: Cytotoxicity at 2uM final concentration against transgenic Leishmania Mexicana promastigotes LmGLUT1 that are glucose transport deficient and complemented with the human glucose transporter GLUT1. Activity is measured by DNA content using SYBR green in vitro
[2] = biological target: Hexose transporter 1 (Plasmodium falciparum) (UniProt O97467); assay: ST_JUDE_LEISH: Cytotoxicity at 2uM final concentration against transgenic Leishmania Mexicana promastigotes LmPfHT that are glucose transport deficient and complemented with the Plasmodium falciparum hexose transporter. Activity is measured by DNA content using SYBR green in vitro
[3] = biological target: Glucose transporter (Leishmania mexicana) (UniProt O61059); assay: ST_JUDE_LEISH: Cytotoxicity at 2uM final concentration against transgenic Leishmania Mexicana promastigotes LmGT2 that are glucose transport deficient and complemented with the L. Mexicana glucose transporter 2. Activity is measured by DNA content using SYBR green in vitro

Solute carrier family 2, facilitated glucose transporter member 1 (Homo sapiens), sequence (P11166 whole entry): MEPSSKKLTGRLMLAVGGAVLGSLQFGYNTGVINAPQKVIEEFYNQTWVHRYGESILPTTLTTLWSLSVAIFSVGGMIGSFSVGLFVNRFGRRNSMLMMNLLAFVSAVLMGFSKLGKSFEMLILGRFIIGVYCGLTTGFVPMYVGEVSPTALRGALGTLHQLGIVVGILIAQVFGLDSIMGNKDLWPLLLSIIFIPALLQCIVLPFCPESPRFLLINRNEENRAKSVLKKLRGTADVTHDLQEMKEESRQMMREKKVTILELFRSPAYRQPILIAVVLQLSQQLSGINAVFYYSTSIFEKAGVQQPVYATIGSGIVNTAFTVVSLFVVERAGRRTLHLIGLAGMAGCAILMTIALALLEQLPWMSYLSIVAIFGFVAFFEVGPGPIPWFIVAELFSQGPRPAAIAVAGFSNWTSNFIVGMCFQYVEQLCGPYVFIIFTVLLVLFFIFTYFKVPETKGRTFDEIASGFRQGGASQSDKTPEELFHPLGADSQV

Row | Structure (SMILES) | inhibition [1] [%] | inhibition [2] [%] | inhibition [3] [%]
1 | O=C(NC1CCN(Cc2ccc(O)cc2)CC1)c1ccc(Cl)c(Cl)c1 | 4.53 | 4.25 | -3.12
2 | O=C(Nc1cccc(-c2ccc(-c3nc4ccccc4[nH]3)cc2)c1)c1cnn2cccnc12 | -0.77 | -0.45 | -0.33
3 | COc1cccc(NC(=O)Nc2c(-c3cccc(C(F)(F)F)c3)c(C(F)(F)F)nn2C)c1 | 0.7 | 1.76 | 0.37
4 | Cc1cc(N2C(N)=NC(N)=NC2(C)C)ccc1Cl | 0.08 | -0.81 | -0.97
5 | O=C(/C=C/c1ccc(Cl)c(Cl)c1)NC1CCC(CN2CCC(c3coc4ccccc34)CC2)CC1 (stereo not given) | -1.76 | 1.76 | -1.87
